# Measured values: paper PMC11062922 (Nature Chemical Biology, 2023)
# Where two headings read alike, the source gives them in different places.
# Key:
# Set-up in all cases: species or system human, MV4-11 + K-562 + COLO205 + SK-N-BE2 + OVCAR-8
# [1] = test system: STK3; settings: read-out: apparent Kd, n = 1
# [2] = test system: ADCK1; settings: read-out: apparent Kd, n = 1
# [3] = test system: TNIK; settings: read-out: apparent Kd; compound concentrations: 100 nM and 1000 nM (sheet 'Samples'), CATDS: 4.94410528213204E-2; n = 1
# [4] = test system: PIK3CA; settings: read-out: apparent Kd, n = 1
# [5] = test system: ERCC2; settings: read-out: apparent Kd, compound concentrations: 100 nM and 1000 nM (sheet 'Samples'), n = 1
# [6] = test system: LIMK2; settings: read-out: apparent Kd, n = 1
# [7] = test system: MAPK8; settings: read-out: apparent Kd, n = 1
# [8] = test system: MTOR; settings: read-out: apparent Kd, n = 1
# [9] = test system: PIK3C2A; settings: read-out: apparent Kd, n = 1
# [10] = test system: CDK1; settings: read-out: apparent Kd, n = 1
# [11] = test system: CDK2; settings: read-out: apparent Kd, n = 1
# [12] = test system: CDK5; settings: read-out: apparent Kd; compound concentrations:100 nM and 1000 nM (sheet 'Samples'); n = 1
# [13] = test system: TEC; settings: read-out: apparent Kd; compound concentrations:100 nM and 1000 nM (sheet 'Samples'); n = 1
# [14] = test system: CSNK1A1; settings: read-out: apparent Kd, n = 1
# [15] = test system: PTK2B; settings: read-out: apparent Kd, n = 1
# [16] = test system: PTK2; settings: read-out: apparent Kd, n = 1
# [17] = test system: BRAF; settings: read-out: apparent Kd, n = 1
# [18] = test system: CSNK1D; settings: read-out: apparent Kd, n = 1
# [19] = test system: ADRBK1; settings: read-out: apparent Kd, n = 1
# [20] = test system: STK16; settings: read-out: apparent Kd; compound concentrations:100 nM and 1000 nM (sheet 'Samples'); n = 1
# [21] = compound concentrations:100 nM and 1000 nM (sheet 'Samples')
compound,measurement,setting,value
CN1CCc2ccc(Nc3nccc(-c4c(-c5cccc(NC(=O)c6c(F)cccc6F)c5)nc5ccccn45)n3)cc2C1.Cl [GSK1010829B],potency estimated from few doses,"[1]; compound concentrations: 100 nM and 1000 nM (sheet 'Samples'), CATDS: 3.0039466965453999E-2",2170 nM
CN1CCN(Cc2ccc(NC(=O)Nc3ccc(N(C)c4ccnc(Nc5ccc(CS(C)(=O)=O)cc5)n4)cc3)cc2)CC1.Cl [GW827654A],potency estimated from few doses,"[2]; compound concentrations: 100 nM and 1000 nM (sheet 'Samples'), CATDS: 3.6113243316098803E-2",1520 nM
Fc1cc(Cl)ccc1Nc1ccnc2cc(-c3ccc(CN4CCOCC4)o3)ccc12 [GW560109X],potency estimated from few doses,[3],2050 nM
Nc1ncc(-c2cn[nH]c2)c2scc(-c3ccc4c(c3)CCN4C(=O)Cc3ccccc3)c12 [GSK2593067A],potency estimated from few doses,"[1]; compound concentrations: 100 nM and 1000 nM (sheet 'Samples'), CATDS: 6.6601304210445203E-2",1190 nM
Cc1cc(O)cc(C)c1/C=C/c1cncc(-c2nn[nH]n2)c1.Cl [GW441806A],potency estimated from few doses,"[4]; compound concentrations: 100 nM and 1000 nM (sheet 'Samples'), CATDS: 8.3670028423682499E-2",256 nM
CS(=O)(=O)Cc1ccc(Nc2nccc(-c3c(-c4cccc(NC(=O)c5c(F)cccc5F)c4)nn4ccccc34)n2)cc1 [GSK323543A],potency estimated from few doses,[5]; CATDS: 6.1110797752593003E-2,1570 nM
CC(=O)N1CCN(c2ccc(Nc3nccc(-c4sc(C(C)C)nc4-c4cccc(NS(=O)(=O)c5cccc(Cl)c5)c4)n3)cn2)CC1 [GSK1660437A],potency estimated from few doses,"[6]; compound concentrations: 100 nM and 1000 nM (sheet 'Samples'), CATDS: 4.7315516345464E-2",946 nM
O=S(=O)(CCOCc1ccc(-c2ccc3ncnc(Nc4ccc(OCc5cccc(F)c5)c(Cl)c4)c3c2)o1)c1ccccc1 [GW615311X],potency estimated from few doses,"[7]; compound concentrations: 100 nM and 1000 nM (sheet 'Samples'), CATDS: 2.6376171995156399E-2",1540 nM
same,potency estimated from few doses,"[8]; compound concentrations: 100 nM and 1000 nM (sheet 'Samples'), CATDS: 4.7570184263153799E-2",527 nM
same,potency estimated from few doses,"[9]; compound concentrations: 100 nM and 1000 nM (sheet 'Samples'), CATDS: 2.34385173398927E-2",2050 nM
same,potency estimated from few doses,"[1]; compound concentrations: 100 nM and 1000 nM (sheet 'Samples'), CATDS: 2.3351352966808198E-2",2070 nM
Fc1ccc(-c2c(-c3ccncc3)[nH]c3nccnc23)cc1 [RO1155697-000],potency estimated from few doses,[7]; [21],1790 nM
N#Cc1cccc(Nc2nccc(-c3cnn4ncccc34)n2)c1 [GW778894X],potency estimated from few doses,[2]; [21],2050 nM
same,potency estimated from few doses,[10]; [21],1240 nM
same,potency estimated from few doses,"[11]; compound concentrations: 100 nM and 1000 nM (sheet 'Samples'), CATDS: 2.8219089282239498E-2",194 nM
same,potency estimated from few doses,[12],669 nM
same,potency estimated from few doses,[7]; [21],1330 nM
Nc1nc(N)c2nc(-c3ccccc3)[nH]c2n1 [SKF-12778],potency estimated from few doses,[2]; [21],1200 nM
same,potency estimated from few doses,[8]; [21],400 nM
same,potency estimated from few doses,[9]; [21],2130 nM
same,potency estimated from few doses,[13],1160 nM
CC(=O)c1c(-c2ccncc2)[nH]c(-c2ccncc2)c1C [GW493036X],potency estimated from few doses,"[14]; compound concentrations: 100 nM and 1000 nM (sheet 'Samples'), CATDS: 4.1725323261606301E-2",874 nM
CNc1nccc(-c2c(-c3ccc(F)cc3)ncn2C2CCN(C)CC2)n1 [SB-222903],potency estimated from few doses,[8]; [21],295 nM
Cl.Cn1c(=O)c(Cc2ccc(F)cc2F)cc2cnc(NC3CCOCC3)nc21 [RO3308757-001],potency estimated from few doses,[15]; [21],456 nM
same,potency estimated from few doses,[16]; [21],474 nM
Cn1cc(-c2cnc(N)c3c(-c4ccc5c(c4)CCN5C(=O)Cc4ccccc4)csc23)cn1 [GSK2593074A],potency estimated from few doses,[1]; [21],1890 nM
CC(C)c1nc(-c2ccc(F)c(NS(=O)(=O)c3c(F)cccc3F)c2)c(-c2ccnc(Nc3ccc(N4CCOCC4)nc3)n2)s1 [GSK1804250A],potency estimated from few doses,[17]; [21],939 nM
same,potency estimated from few doses,[6]; [21],478 nM
COc1cc2ncn(-c3cc(OCCCc4ccccc4)c(C(N)=O)s3)c2cc1OC [GSK205189A],potency estimated from few doses,[15]; [21],642 nM
same,potency estimated from few doses,[16]; [21],678 nM
Cc1ccc(NC(=O)c2ccc(Cl)cc2)cc1-c1ccc(C(=O)Nc2ccncc2)cc1 [GSK1398467A],potency estimated from few doses,"[18]; compound concentrations: 100 nM and 1000 nM (sheet 'Samples'), CATDS: 0.16187565637937301",2020 nM
Clc1ccc(-c2nn3ncccc3c2-c2ccnc(Nc3ccccc3)n2)cc1 [GW829055X],potency estimated from few doses,"[2]; compound concentrations: 100 nM and 1000 nM (sheet 'Samples'), CATDS: 3.6697893678181097E-2",1430 nM
same,potency estimated from few doses,"[19]; compound concentrations: 100 nM and 1000 nM (sheet 'Samples'), CATDS: 3.1852234097214598E-2",2080 nM
same,potency estimated from few doses,"[14]; compound concentrations: 100 nM and 1000 nM (sheet 'Samples'), CATDS: 3.2884610425315097E-2",1900 nM
same,potency estimated from few doses,"[1]; compound concentrations: 100 nM and 1000 nM (sheet 'Samples'), CATDS: 3.09457854656708E-2",2270 nM
COc1ccc(C2=NC(c3ccc(Cl)cc3F)C(C(=O)Nc3ccc4[nH]ncc4c3)=C(C)N2)cn1.O=C(O)C(F)(F)F (stereo not shown) [GSK534913A],potency estimated from few doses,[19]; [21],895 nM
NC(=O)c1cccnc1COc1cc(-c2ccc(N3CCOCC3)nc2)cc2ncccc12 [BI01125081],potency estimated from few doses,[20],1240 nM
Nc1c(C(=O)c2ccccc2)cnn1-c1ccc(F)cc1 [RO1151246-000],potency estimated from few doses,[10]; [21],1880 nM
same,potency estimated from few doses,[9]; [21],1660 nM
COc1ccc(-c2nn3ncccc3c2-c2ccnc(Nc3ccc4c(c3)OCCO4)n2)cc1 [GW827106X],potency estimated from few doses,"[18]; compound concentrations: 100 nM and 1000 nM (sheet 'Samples'), CATDS: 4.1816048723515499E-2",2430 nM
same,potency estimated from few doses,"[4]; compound concentrations: 100 nM and 1000 nM (sheet 'Samples'), CATDS: 0.187165726463497",172 nM
Fc1ccc(-c2ncn(C3CCNCC3)c2-c2ccnc(Oc3ccc4c(c3)OCO4)n2)cc1 [SB-250715],potency estimated from few doses,[2]; [21],1850 nM
same,potency estimated from few doses,[19]; [21],2150 nM
same,potency estimated from few doses,[14]; [21],1300 nM
same,potency estimated from few doses,[18]; [21],271 nM
NS(=O)(=O)c1cccc(-c2ccc3nccc(-c4cccc(S(N)(=O)=O)c4)c3c2)c1 [GW867253X],potency estimated from few doses,"[19]; compound concentrations: 100 nM and 1000 nM (sheet 'Samples'), CATDS: 0.51630856929824398",1860 nM
Cl.Oc1ccc2ncnc(Nc3ccc(OCc4ccccc4)cc3)c2c1 [GI262866A],potency estimated from few doses,[20],1160 nM
CCCN1CCC(Oc2cc(Nc3nc(Nc4cccc(F)c4C(N)=O)c4cc[nH]c4n3)c(OC)cc2Cl)CC1 [GSK1713088A],potency estimated from few doses,[5]; CATDS: 0.17876672107785799,2040 nM
COc1ccc(Nc2nccc(N3CCC(NC(=O)Nc4cccc(OC)c4)C3)n2)cc1 (stereo not shown) [GSK1379742A],potency estimated from few doses,"[10]; compound concentrations: 100 nM and 1000 nM (sheet 'Samples'), CATDS: 0.12045824140997501",1770 nM
COc1ccc(C2=C(Nc3cccc(O)c3)C(=O)NC2=O)cc1 [SB-390766],potency estimated from few doses,[4]; [21],115 nM
same,potency estimated from few doses,[20],1590 nM
COc1cc(N2CCN(C(C)C)CC2)ccc1Nc1nc(Nc2cccc(F)c2C(=O)O)c2cc[nH]c2n1 [GSK1819799A],potency estimated from few doses,"[7]; compound concentrations: 100 nM and 1000 nM (sheet 'Samples'), CATDS: 0.22198197498325201",84.9 nM
same,potency estimated from few doses,"[15]; compound concentrations: 100 nM and 1000 nM (sheet 'Samples'), CATDS: 7.8469335656757594E-2",466 nM
same,potency estimated from few doses,"[16]; compound concentrations: 100 nM and 1000 nM (sheet 'Samples'), CATDS: 7.4046545419842305E-2",522 nM
COc1cc(F)c(F)c(F)c1C(=O)c1cnc(NC2CCN(S(C)(=O)=O)CC2)nc1N [RO4600703-000],potency estimated from few doses,[10]; [21],368 nM
same,potency estimated from few doses,[11]; [21],90.2 nM
same,potency estimated from few doses,[12],138 nM
CN(C)CCOc1ccc(-c2cc(-c3ccc4c(c3)CCC4=NO)c(-c3ccncc3)o2)cc1.Cl [SB-682330-A],potency estimated from few doses,"[17]; compound concentrations: 100 nM and 1000 nM (sheet 'Samples'), CATDS: 0.43506507859715299",644 nM
